Experimental findings from PubChem BioAssay (NCI) are described below.

About 83,000 compounds went through this panel and 20% of them were active in at least one assay; those are over-represented in the sample as a whole.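 Cell lines were cultured in 96-well plates, exposed to a single compound concentration, and assessed for percent growth 48 hours later.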 Values without a mark were called inactive. Calls of active or inactive are those of the source. The calls were made as follows: active = growth percent below 10; inactive = the rest.

Assay in all cases: NCI-60 one-dose screen, 48 h (100 = growth as untreated, 0 = no growth, -100 = all killed)
Holding throughout (details): 10 µM

Test [1] has as its system DU-145 prostate.
The test system of test [2] is K-562 leukemia.
Test [3] deals with MDA-MB-231 breast.
Test [4] concerns RXF 393 renal.
Test [5] concerns SF-268 CNS.
Test [6] deals with SF-295 CNS.
Test [7] concerns SF-539 CNS.
For test [8], the system named is UACC-257 melanoma.
The subject of test [9] is M14 melanoma.
For test [10], the system named is MALME-3M melanoma.

Regarding `CC(=O)Nc1nc(C)c(C(=O)NNC=O)s1`, the growth in test [1] was 108%; in test [2] it was 54.8%; in test [3], 106%; in test [4] it was 109%; in test [5] it was 94.8%; in test [6], 112%. The growth in test [7] is 102%; in test [8], 106%; in test [9], 120%.
`CCOC(=O)C(=O)Cc1cccnn1`: the growth in test [1] was 113%; in test [2], 110%; in [3], 96.4%; in test [4], 102%; in test [5] it was 113%; in test [6] it was 139%. For the same compound, the figures for the growth in [7], in test [8] and in [9] were 92.4%, 96.2% and 103%, respectively.
Regarding `CN(C)CCCN1c2ccccc2Sc2ccc(C(F)(F)F)cc21`, the growth in test [1] is 50.3%; in test [2] it was -46.2% (active); in test [10], -80.6% (active); in test [3], 4.03% (active); in [5] it was 16.8%; in [6] it was -2.18% (active). Moreover, the growth in [7] was 3.74% (active); in test [8], 6.53% (active); in [9] it was -84.6% (active).
As to `CC(=O)OC1Oc2ccccc2-c2oc(=O)c(-c3ccc(F)cc3)cc21` (stereo not drawn), the growth in test [1] is 92.4%; in test [2] it was 87.7%; in test [10], 99.5%; in test [3] it was 73.1%; in test [5], 81.4%; in test [6] it was 89.1%. Further, the figures for the growth in [7], in test [8] and in test [9] were 86.4%, 58.6% and 100%, respectively.
For the compound `CCOC(=O)C(CCC1=NC(C)(C)CC(C)O1)C(=O)OCC` (stereo not drawn), the growth was 10.4% in [1]; 85% in test [2]; 106% in test [3]; 85% in test [4]; 98% in test [5]; 74.5% in [6]. In addition, the growth was 102% in [7], 105% in test [8] and 84% in test [9].
In the case of `COc1cc(C2c3cc4c(cc3C(O)C(CO)C2CO)OCO4)cc(OC)c1OC` (stereo not drawn), the growth is 0.809% (active) in [1]; 11.3% in [2]; 41.2% in test [3]; -6.08% (active) in test [4]; 35.9% in test [5]; -42.8% (active) in test [6]. The growth in [7] is -16.4% (active); in test [8], 62%; in test [9], 22.5%.
Consider `COc1ccc(/C=C(\c2cc(OC)c(OC)c(OC)c2)c2nnc(-c3cccs3)o2)cc1`, for which the growth is 77% in test [1]; 89.5% in test [2]; 71.7% in [3]; 49.2% in test [4]; 42% in [5]; 73.4% in test [6]. For the same compound, the growth is 47.6% in test [7], 76.5% in test [8] and 93.2% in test [9].
Regarding `Oc1ccc(Cn2cc3c(c2-c2ccccc2)CCc2cnoc2-3)cc1`, the growth in test [1] was 106%; in test [2], 70%; in test [3], 81.5%; in test [4], 110%; in test [5], 106%; in test [6], 82%. Besides, the growth in test [7] was 94.5%; in test [8] it was 92.2%; in test [9], 89.5%.
On to `CCOC(=O)c1cc2c(n1Cc1ccccc1)-c1oncc1CC2`, for which the growth in test [1] is 82.8%; in [2], 15.3%; in test [3], 95.8%; in test [4], 94.6%; in test [5], 54.2%; in test [6], 64.5%. The values for the growth in [7], in test [8] and in test [9] were 90.5%, 103% and 99.6%, respectively.
Consider `CCCCNC(=O)Oc1ccc(/C(=C(\C)c2ccc(OC)cc2)c2ccc(OCCN3CCCCC3)cc2)cc1`, for which the growth in test [1] was 72.9%; in [2], -0.634% (active); in test [3], 53.4%; in test [4], 28.6%; in test [5] it was 66.9%; in test [6], 12.5%. The values for the growth in [7], in test [8] and in test [9] were 5% (active), -9.86% (active) and -54.8% (active), respectively.
Consider `CC(=O)Oc1ccc(C2=Cc3ccc(OC(C)=O)cc3OC2C)cc1` (stereo not drawn), for which the growth in test [1] is 62.8%; in test [2], 28.4%; in test [3], 67.9%; in test [4], 68.9%; in [5] it was 57.9%; in test [6], 69.9%. Also, the growth is 28% in test [7], 81.3% in [8] and 49.8% in test [9].
As to `COc1ccc(-c2ccccc2)cc1C(=O)c1ccc(-c2ccccc2)cc1`, the growth in [1] was 94%; in test [2], 20.8%; in test [3], 96.8%; in test [4] it was 85.7%; in test [5], 88.5%; in test [6] it was 53.4%. Further, the growth in [7] is 88.4%; in [8], 106%; in [9], 52%.
Consider `Nc1cc2c(cc1Cl)-c1ccc(Cl)cc1C2=O`, for which the growth in test [1] was 105%; in test [2], 89.9%; in test [3] it was 82.5%; in [4], 131%; in test [5], 93.8%; in test [6], 115%. The growth is 78.2% in test [7], 103% in test [8] and 104% in [9].
Take `CCN(CC)CC(O)CNc1ccnc2cc(Cl)c(Cl)cc12` (stereo not drawn): the growth in test [1] was 92.6%; in [2], 77.7%; in test [3] it was 60%; in [4] it was 81.5%; in test [5], 83.2%; in test [6] it was 97.9%. Further, the growth was 95.5% in test [7], 101% in test [8] and 106% in [9].
Take `[O-]c1c[n+](-c2ccc(Cl)cc2)no1`: the growth in test [1] was 107%; in test [2], 106%; in test [3], 80.1%; in test [4], 116%; in [5], 100%; in test [6], 112%. For the same compound, the growth in test [7] is 119%; in test [8], 104%; in test [9], 104%.
For the compound `Nc1nc(SCC#CCCl)c2[nH]cnc2n1`, the growth in [1] was 56.5%; in [2] it was 38.2%; in test [3] it was 65.6%; in test [4] it was 46.7%; in [5] it was 52.8%; in [6] it was 60.2%. Besides, the growth is 50.4% in test [7], 50% in test [8] and 54.2% in test [9].
In the case of `COc1ccc(C(=O)n2nc(CC(=O)NCc3ccccc3)nc2N)cc1`, the growth was 115% in test [1]; 95.7% in test [2]; 96.2% in test [3]; 118% in [4]; 108% in test [5]; 108% in test [6]. Moreover, the growth was 112% in [7], 105% in test [8] and 101% in test [9].
As to `O=C1c2cc(Cl)ccc2-c2c(O)cc(Cl)cc21`, the growth is 98.8% in [1]; 57.2% in test [2]; 79.2% in [3]; 68.8% in [4]; 86.1% in test [5]; 99.1% in test [6]. Also, the growth in [7] is 80.7%; in [8] it was 105%; in test [9], 91.8%.
`COC(=O)c1ccc(Cn2ccc(=O)[nH]c2=O)cc1`: the growth was 105% in test [1]; 113% in test [2]; 99.4% in test [3]; 108% in [4]; 119% in [5]; 109% in test [6]. In addition, the values for the growth in [7], in test [8] and in test [9] were 83.8%, 112% and 102%, respectively.
For the compound `O=[N+]([O-])c1ccc(S(=O)(=O)OCCCCOS(=O)(=O)c2ccc([N+](=O)[O-])cc2)cc1`, the growth was 107% in [1]; 94.7% in test [2]; 106% in test [3]; 112% in test [4]; 106% in test [5]; 105% in test [6]. For the same compound, the growth was 104% in test [7], 108% in test [8] and 104% in [9].
In the case of `CC1(C)CCc2cc(-c3ccn(S(=O)(=O)c4ccc(Cl)cc4)n3)ccc2O1`, the growth in test [1] was 88.3%; in test [2], 52.4%; in [3], 76.4%; in test [4], 89%; in test [5] it was 90.7%; in test [6], 78.7%. Besides, the values for the growth in test [7], in test [8] and in test [9] were 101%, 64.9% and 80.1%, respectively.
`N#C/C(=C\N1C(=O)/C(=C/c2cccc([N+](=O)[O-])c2)SC1=S)c1nc2ccccc2s1`: the growth in test [1] was 99.6%; in [2], 77.1%; in test [3], 79.7%; in [4] it was 105%; in [5], 85.3%; in test [6] it was 86.9%. Moreover, the growth in test [7] is 80.3%; in [8] it was 68.3%; in test [9], 81%.
On to `COc1ccc(-c2n/c(=C\c3c(O)[nH]c4ccccc34)cc3c2=Nc2ccccc2-3)cc1`, for which the growth in [1] was 19.1%; in [2], -8.09% (active); in test [3], 30.6%; in [4], 44.8%; in test [5], 5.04% (active); in test [6], 38.5%. In addition, the growth in [7] is 82.6%; in [8], 91.8%; in test [9] it was 3.99% (active).
As for `COc1cc(/C=C/C(=O)c2cc(-c3ccccc3)ccc2O)cc(OC)c1OC`, the growth was 91% in [1]; 34% in test [2]; 71% in [3]; 97.8% in test [4]; 83.2% in test [5]; 74.6% in [6]. Besides, the growth in test [7] was 80.2%; in test [8] it was 69.9%; in [9], 96.7%.
Regarding `O=CNc1c(Cl)cc2c(c1Cl)Cc1cc([N+](=O)[O-])ccc1-2`, the growth was 79.1% in [1]; 16.4% in test [2]; 63.6% in [3]; 96.9% in [4]; 78.8% in [5]; 77.3% in test [6]. Also, the values for the growth in test [7], in test [8] and in test [9] were 67.9%, 72.6% and 28.7%, respectively.
With `CCN1CCOC1C(C)C` (stereo not drawn), the growth in [1] is 110%; in test [2], 90.3%; in test [3], 99.2%; in [4], 109%; in test [5], 102%; in test [6], 105%. Moreover, the growth in [7] was 95%; in [8], 104%; in test [9], 93.7%.
As for `NC(=O)C12C(=O)NC(=O)C1(C(=O)O)C21CCCC1` (stereo not drawn), the growth is 133% in test [1]; 108% in [2]; 98.9% in [3]; 122% in test [4]; 114% in [5]; 110% in [6]. Besides, the growth was 113% in [7], 103% in test [8] and 105% in [9].
As for `CCOC(=O)c1sc(NC(=O)c2cc(OC)c(OC)c(OC)c2)nc1C`, the growth was 110% in test [1]; 51.2% in test [2]; 96.3% in [3]; 119% in test [4]; 97.3% in test [5]; 110% in [6]. Besides, the growth in test [7] was 103%; in test [8], 108%; in test [9], 118%.
Take `S=C(Cc1ccc(-c2ccccc2)cc1)N1CCOCC1`: the growth was 104% in test [1]; 95.3% in test [2]; 84.7% in test [3]; 103% in test [4]; 101% in test [5]; 93.6% in [6]. In addition, the results for the growth in test [7], in test [8] and in test [9] were 99%, 107% and 101%, respectively.
Take `COc1ccc2c(c1)/C(=C/c1cc(OC)c(OC)c(OC)c1)C(=O)N2C`: the growth in test [1] is -0.621% (active); in test [2], 0.985% (active); in test [3], 20.9%; in test [4], -60.8% (active); in test [5], 0.418% (active); in test [6] it was -30.1% (active). In addition, the growth in test [7] is -22% (active); in test [8] it was -6.05% (active); in test [9] it was 8.46% (active).
As to `C/C(=N\NC(N)=S)C(C)(C)O`, the growth was 93.2% in [1]; 37.1% in test [2]; 77.8% in [3]; 96.2% in test [4]; 95.9% in [5]; 79.5% in [6]. Further, the growth was 102% in [7], 32.6% in test [8] and 92% in [9].
`CC(=O)Nc1ccc2c(c1)C(N1CC3CCC(CC3)C1)c1ccccc1-2` (stereo not drawn): the growth in test [1] is 109%; in [2], 58.9%; in test [3], 91.6%; in test [4] it was 81.9%; in test [5], 92.7%; in test [6], 101%. Moreover, the growth in test [7] was 97.2%; in test [8] it was 84.1%; in test [9], 102%.
